Compounds with a hit are over-represented: about 5.1% of the library has one in this group of screens.
KDM4E inh: inhibitors of human JMJD2E histone demethylase. B2RXH2. JMJD2E catalytic domain, FDH-coupled NADH fluorescence (FDH is formaldehyde dehydrogenase). Potency, µM (titrated, usually from 57.1 µM), for inactives: at the top dose activity change, negative = inhibition, hits mostly inhibitors. actives 1.6% (n = 230,000); active = well fitted inhibition curve with a large enough effect, not every such curve was filed as active; inconclusive = small, poorly fitted or top-dose-only effect, or another doubt; inactive = no such curve, though single readings can be large or run the other way;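 note: potency is the fitted concentration of half-maximal effect; 0% = wells with enzyme and -100% = buffer wells without enzyme; nearly all actives have a fitted effect of over 50% in size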
Tau fibril FP: tau fibrillization inhibition (FP); P10636; K18 P301L tau heparin fibrillization, Alexa594 FP, 6 h; Potency, µM (highest dose often 57.7 µM), for inactives: at the top dose activity, negative = inhibition, actives largely listed as inhibitors; actives 0.39% (n = 280,000); AID 1468; note: potency is the fitted concentration of half-maximal effect; nearly all actives have a fitted effect of over 55% in size
Target sequence (P10636 561-689 P618L limits assumed): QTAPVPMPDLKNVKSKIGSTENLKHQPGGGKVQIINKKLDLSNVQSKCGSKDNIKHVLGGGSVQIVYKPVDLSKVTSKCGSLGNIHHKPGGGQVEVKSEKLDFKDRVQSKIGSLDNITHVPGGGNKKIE
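Compound effects on tau fibrillization are measured by Alexa 594 fluorescence polarization (ex 555, em 632 nm). K18 P301L tau is used at 15 uM with 0.24 uM labeled tracer, and 20 uM heparin induces aggregation over 6 hr at 37 C.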
Tau fibril ThT: tau fibrillization inhibition (ThT binding); P10636; actives 2.1% (n = 270,000); recombinant tau K18 P301L, heparin-induced fibrillization, ThT fluorescence; Potency, µM (top dose mostly 57.4 µM), inactives show at the top dose activity, negative = inhibition, usual class: inhibitors; note: potency is the fitted concentration of half-maximal effect; nearly all actives have a fitted effect of over 55% in size
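Using a mix of unlabeled (15 uM) and Alexa 594-labeled (0.24 uM) tau K18 P301L, heparin-triggered fibrillization over 6 hr at 37 C was scored by ThT fluorescence.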
Tau fluor counter: counter-screen for tau fibril formation inhibitors; tau K18 P301L Alexa594 fluorescence, heparin fibrillization; Potency, µM (titrated, usually from 57.7 µM), inactives show top-dose activity change, negative = decrease; actives 0.93% (n = 280,000); AID 1463; note: potency is the fitted concentration of half-maximal effect; nearly all actives have a fitted effect of over 55% in size
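Human tau K18 P301L (15 uM unlabeled, 0.24 uM Alexa 594-labeled) in 100 mM sodium acetate pH 7 with 20 uM heparin, 6 hr at 37 C. ThT 30 uM added, 1 hr ambient; Alexa 594 FP and total fluorescence read at 555/632 nm.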
NPSR antagonist: antagonists of human neuropeptide S receptor cAMP signaling; CHO-NPSR cells, cAMP TR-FRET, antagonist mode; actives 1% (n = 220,000); Potency, µM (highest dose often 38.3 µM), for the others: top-dose activity change, negative = inhibition, usual class: inhibitors; Q6W5P4; note: potency is the fitted concentration of half-maximal effect; nearly all actives have a fitted effect of over 50% in size
Target sequence (Q6W5P4 whole entry, looked up): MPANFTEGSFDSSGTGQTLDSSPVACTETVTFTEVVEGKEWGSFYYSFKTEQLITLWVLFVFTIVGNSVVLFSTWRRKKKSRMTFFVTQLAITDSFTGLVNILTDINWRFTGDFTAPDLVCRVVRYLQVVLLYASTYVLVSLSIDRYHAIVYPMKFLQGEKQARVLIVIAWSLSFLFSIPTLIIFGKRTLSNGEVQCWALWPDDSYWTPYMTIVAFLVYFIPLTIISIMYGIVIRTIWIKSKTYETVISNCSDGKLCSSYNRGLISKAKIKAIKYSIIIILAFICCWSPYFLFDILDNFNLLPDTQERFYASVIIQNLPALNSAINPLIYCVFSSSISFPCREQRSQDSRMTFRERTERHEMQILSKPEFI
PNC assembly inh: inhibitors of perinucleolar compartment assembly; activity change (PNC), negative = inhibition, % at 10 µM; actives 3.1% (n = 140,000); PC3M PTB-GFP, PNC prevalence imaging, 16 h; hits give low values; AID 2417;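 active = readout at or below -70, meaning at least 70% loss of cells showing the perinucleolar compartment, a nuclear body marking cancer cells; inconclusive = readout between -30 and a set limit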;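 note: plate controls were DMSO wells for no effect and camptothecin positive control wells for full effect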
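PC3M cells stably expressing PTB-GFP, 750–1000 cells/well, treated 16 h at 37 °C with compound (23 nl of library stock), in duplicate. After paraformaldehyde fixation and Hoechst stain, imaged at 20x; PNC prevalence scored by image analysis.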
Active calls of the source: *; ? = inconclusive; / = no result given; [ ] = another dose, or the depositor's remark. Unless noted, calls come from the whole dose curve; as a rule, active = well fitted curve in the direction sought with a large enough effect; inconclusive = small, poorly fitted or top-dose-only effect, or another doubt; inactive = no such curve, though single readings can be large; an effect the other way counts as inactive or inconclusive. Unless noted, % is set by controls: 0 for no effect and ±100 for the full control effect.

SMILES	KDM4E inh	Tau fibril FP	Tau fibril ThT	Tau fluor counter	NPSR antagonist	PNC assembly inh
CCc1c2c(nc3cccc(C(C)C)c13)-c1cccc(=O)n1C2	?	5%	-8%	-6%	/	/
Cc1cccc(OCCCC(=O)Nc2ccc(N(C)C)cc2)c1	-3%	16%	13µM*	-23%	-11%	-10
CC(=O)NNC(=O)c1sc(=S)n2c1[nH]c(=O)c1sccc12	41%	9%	?	-17%	-15%	/
COc1ccccc1-c1noc(-c2ccccc2)n1	-11%	-1%	-6%	-5%	-2%[46.1 µM]	-6
CC1(C)CC(=O)C2=C(C1)OC(N)=C(C#N)C21C(=O)N2CCCc3cccc1c32 (stereo not given)	6%	-9%	6%	3%	-7%[46.1 µM]	-13
COc1cc(/C=C2\C(=O)N(c3ccccc3)N=C2C)ccc1Oc1ccc([N+](=O)[O-])cc1[N+](=O)[O-]	?	-10%	?	?	-15%	5
COc1ccc(C(=O)NNC(=S)NC(=O)c2ccco2)cc1	-77%	0%	?	-10%	-25%[46.1 µM]	-17
Cc1ccc2nc(N(Cc3cccnc3)C(=O)CCOc3ccccc3)sc2c1	/	?	-2%	-6%	/	/
COc1ccc(-c2cc(-c3cc(OC)ccc3O)[nH]n2)cc1	?	0%	?	16µM*[quencher]	?	?
CCN(CC)S(=O)(=O)c1ccc(N2CCOCC2)c(NC(=O)c2cccc3ccccc23)c1	?	-1%	-8%	-24%	-25%	?
CCOc1cc(-c2nc(-c3ccccc3)c(-c3cc([N+](=O)[O-])ccc3C)[nH]2)ccc1O	-2%	13%	?	11µM*[quencher]	?	-2
COc1cc(/C=C2/S/C(=N/S(=O)(=O)c3ccccc3)NC2=O)c([N+](=O)[O-])cc1OC	4%	?	16µM*	?	-14%[46.1 µM]	?
Cc1nc2c(c(C)nn2C(C)(C)C)c(C)c1CCC(=O)Nc1ccc(Br)cc1Br	/	4%	-9%	-5%	/	/
CCOc1nc(NCCO)nc(NCCC2=CCCCC2)n1	1%	6%	-7%	-4%	-12%[46.1 µM]	-100*
COC(=O)CC1(c2cccc3ccccc23)C(=O)c2ccccc2C1=O	3%	-5%	16µM*	?	?	21
CC(=O)Nc1ccc(-n2cc3c(c2-c2ccc(C)cc2)c(=O)n(C)c(=O)n3C)cc1	/	-10%	-8%	-21%	/	/
N#C/C(=C\c1cc([N+](=O)[O-])c(N2CCOCC2)cc1N1CCOCC1)c1nc2ccccc2[nH]1	-3%	2%	16µM*	?	-11%[46.1 µM]	6
COc1ccc(CC2C(=O)OC(C)(C)OC2=O)cc1	0%	-3%	-4%	-6%	?	-30
CCc1cc(OCCOCCN(C)C)ccc1Cl	?	12%	-1%	8%	10%	74
N#C/C(=C/c1ccc(O)c([N+](=O)[O-])c1)C(=O)Nc1ccccc1	-11%	8%	8.9µM*	?	-45%	/
COc1cc(OC)c([C@@H]2O[C@H](CO)[C@@H](O)[C@H](O)[C@H]2O)c(OC)c1	1%	13%	0%	3%	/	/
COc1ccc(C(=O)Nc2cc(OC)nc(OC)n2)cc1	7%	-3%	-10%	-8%	7%	-81*
Cc1cc([N+](=O)[O-])cc(/C=N/n2c(C)nc3ccccc3c2=O)c1O	?	12%	?	-14%	-17%	/
CCCn1c(O)c(N=Nc2ccc3ccccc3n2)c2ccccc21	15%	0%	13µM*	-6%	-11%	-115*
CCn1c(Cl)c(C=O)s/c1=N\S(=O)(=O)c1ccccc1	6%	7.1µM*	8.9µM*	-27%	10µM*	/
Cc1ccc(C(=O)O/N=C/c2c(N3CCOCC3)n(C)c3ccccc23)cc1	?	?	-15%	?	?	82
C/C(=N\NC(=O)CCc1c[nH]c2ccccc12)c1ccc([N+](=O)[O-])cc1	7%	15%	10µM*	?	-2%	-18
CCCCNC(=O)CN1CCN(c2ncc(NC(=O)c3ccc(Cl)cc3)cc2C(=O)O)CC1	/	6%	-10%	-9%	/	/
Cc1ccc(CSC2=NC(C)(C)Nc3ccccc32)c(C)c1	/	4%	?	14µM*[quencher]	/	/
